Screening results as filed in PubChem.
Compounds with a hit are over-represented: about 2.4% of the library has one in this group of screens.
S1P4 agonist: S1P4 receptor agonists, primary screen, cell-based | Sphingosine 1-phosphate receptor 4 (Homo sapiens), O95977 | S1P4-expressing cell line, agonist reporter assay | activation, % at 4.98 µM | 220,000 compounds, 0.35% hits | AID 1509, 2009; in the data active = activation above about 11%
S1P4 antagonist: S1P4 receptor antagonists, primary screen, cell-based. Sphingosine 1-phosphate receptor 4 (Homo sapiens), O95977. 220,000 compounds, 0.26% hits. inhibition, % at 4.98 µM. S1P4-expressing cells, antagonist mode, reporter read-out; in the data active = inhibition above about 29%
Insulin prom inh: inhibitors of insulin promoter-driven GFP, primary screen, imaging, TRM-6 cells (human fetal islet line), eGFP reporter, cell count; 130,000 compounds, 0.9% hits; inhibition, % at 2 µM; reporter expression induced with tamoxifen;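 active = inhibition above the mean plus 3 SD, with well images judged a real hit on visual review, cut at about 60% in these data, passing the limit was not always enough; inconclusive = inhibition over the cutoff but images rejected on review; inactive = inhibition not above the cutoff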
S1P3 antagonist: S1P3 receptor antagonists, primary screen, cell-based; CHO S1P3 NFAT-BLA reporter, FRET fluorescence, antagonist mode; 170,000 compounds, 0.27% hits; AID 485, 2006; inhibition, % at 4.98 µM;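 active = inhibition above the plate cutoff, the mean inhibition of test wells on that plate plus 3 SD, cut at about 28% in these data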;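 also: cells challenged with S1P at its EC80 of 0.8 µM; blue over green emission ratio from cleaved BLA substrate after 4 h stimulation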
Target sequence (Q99500 whole entry, looked up): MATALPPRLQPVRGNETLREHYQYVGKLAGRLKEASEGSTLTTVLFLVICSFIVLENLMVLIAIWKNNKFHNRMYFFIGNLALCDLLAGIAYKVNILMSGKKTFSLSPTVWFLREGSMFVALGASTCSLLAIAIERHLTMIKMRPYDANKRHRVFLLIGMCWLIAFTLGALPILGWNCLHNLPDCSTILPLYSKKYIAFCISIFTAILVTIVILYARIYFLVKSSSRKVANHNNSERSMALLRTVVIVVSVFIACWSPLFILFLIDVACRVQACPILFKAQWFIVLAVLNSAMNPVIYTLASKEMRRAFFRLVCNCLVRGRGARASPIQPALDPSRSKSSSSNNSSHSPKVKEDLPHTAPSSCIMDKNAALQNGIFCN
PGE2 EP2 inh: human EP2 receptor antagonists, primary screen, TR-FRET cAMP, C6 glioma cells; C6 glioma cells expressing human EP2; cells stimulated with saturating PGE2; inhibition, % at 25 µM; 260,000 compounds, 0.52% hits; AID 1422, 2008;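 active = percent inhibition above 40 after rounding to a whole number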;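 also: rat C6 glioma host cells with rolipram phosphodiesterase inhibitor present; the protocol text gives 20 µM as final concentration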
EP2 mod: EP2 receptor modulators, cAMP readout, primary screen, cell-based, HTRF cAMP, PGE2 stimulation | Prostaglandin E2 receptor EP2 subtype (Homo sapiens), P43116 | EP2-expressing cells, cAMP HTRF FRET, PGE2 co-stimulation | induction, % at 25 µM | 260,000 compounds, 0.83% hits;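 active = compounds whose cAMP rise, as percent of the full-agonist control response, exceeds 60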;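 also: rat C6 glioma line stably carrying human EP2 under a CMV promoter; the protocol text gives 20 µM as final concentration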
S1P4 ag conf: S1P4 receptor agonists, retest, confirmation, cell-based, high throughput; shares compounds with S1P4 agonist; S1P4 agonist cell-based reporter assay; activation, % at 4.98 µM; 740 compounds, 7% hits; AID 1523, 2009; in the data active = activation above about 12%
S1P1 agonist: S1P1 receptor agonists, human, counter-screen for S1P4 agonist project, cell-based | shares compounds with S1P4 agonist | S1P1 agonist cell-based assay, activation | activation, % at 4.98 µM | 740 compounds, 4% hits; in the data active = activation above about 21%
Numbers stand for hits; i = inactive; ? = inconclusive; nt = not tested or not shown.

SMILES	S1P4 agonist	S1P4 antagonist	Insulin prom inh	S1P3 antagonist	PGE2 EP2 inh	EP2 mod	S1P4 ag conf	S1P1 agonist
Cc1cccc(N=Cc2cc3c(cc2[N+](=O)[O-])OCO3)c1	16	i	i	nt	i	i	i	i
CC(=O)Nc1ccc(S(=O)(=O)Oc2ccc(C(=S)N3CCCCC3)cc2)cc1	29	i	i	i	i	i	i	i
Cc1nc(SCC(=O)NC2CCCC2)[nH]c(=O)c1Cc1ccccc1	50.8	i	i	nt	i	i	i	i
CCc1nc2ccc(NC(=O)c3csc(C(C)=O)c3)cc2[nH]1	nt	nt	nt	nt	i	i	nt	nt
COc1ccc2nc(NC3=NC(C(=O)Nc4ccc(C)cc4)CC(=O)N3)nc(C)c2c1 (stereo unspecified)	37.7	i	nt	i	i	i	i	i
Cc1cccc2cc(C(c3nnnn3C(C)(C)C)N(Cc3ccccc3)Cc3cccs3)c(=O)[nH]c12 (stereo unspecified)	nt	nt	nt	nt	i	i	nt	nt
Cc1ccc(NC(=S)NNC(=O)C2CC2c2ccc(C)cc2)cc1 (stereo unspecified)	i	i	i	nt	i	i	nt	nt
CCOc1cc(C(N)=O)cc(Cl)c1OCc1ccccc1	24	i	nt	i	i	i	i	i
CCOc1cccc(/C(O)=C2/C(=O)C(=O)N(CCN(C)C)C2c2cccs2)c1 (stereo unspecified)	nt	nt	nt	nt	i	i	nt	nt
Cn1cc(C2CC(c3ccccc3)=NN2C(=O)c2ccccc2)c2ccccc21 (stereo unspecified)	13	i	i	i	i	i	i	i
O=C(O)c1ccc(N/N=C/c2ccc(-c3ccccc3Cl)o2)cc1	11	i	nt	i	i	i	i	i
COc1cc(C(F)(F)F)c(C(=O)N(C)Cc2ccc(Cl)c(Cl)c2)cn1	15	i	nt	i	i	i	i	i
CCOCCCn1c(=NC(C)=O)c(C#N)cc2c(=O)n3ccccc3nc21	25	i	nt	i	i	i	i	i
Cc1ccccc1Nc1c(-c2cccnc2)nc2ccccn12	i	i	nt	i	i	i	nt	nt
Cc1ccc(-c2nc3ccccc3n2C)o1	i	i	i	nt	i	i	nt	nt
CCC(C)(C(=O)NC1CCCCC1)N(Cc1cccs1)C(=O)c1ccccn1 (stereo unspecified)	45	i	i	i	i	i	i	i
COCc1nnc(NC(=O)CCCOc2ccc(C)cc2)s1	nt	nt	nt	nt	i	i	nt	nt
Cc1ccc(OCCOc2ccc(Cl)cc2Cl)c([N+](=O)[O-])n1	102	i	i	i	i	i	80	i
CCOC(=O)c1c(NC(C)=O)sc2c(O)c(Br)cc(Br)c12	62.2	i	i	i	i	i	i	i
CCOC(=O)C1(Cc2ccc(Cl)cc2)CCN(C(=O)CCc2ccncc2)CC1	19	i	nt	i	i	i	i	i
Cn1c(=O)oc2cc(S(=O)(=O)NCc3ccccc3CN3CCOCC3)ccc21	nt	nt	nt	nt	i	i	nt	nt
Cc1ccc2c(CC(=O)NC(C)Cc3cccs3)c(C)[nH]c2c1C (stereo unspecified)	nt	nt	nt	nt	i	i	nt	nt
O=C(CN1CCC(N2CCCCC2)CC1)NCCc1ccccc1	nt	nt	nt	nt	i	i	nt	nt
COCCn1c(=O)n(CC(=O)Nc2ccccc2Cl)c2cccnc21	nt	nt	nt	nt	nt	i	nt	nt
CCCCSC1=N/C(=C/c2ccsc2)C(=O)N1c1ccccc1	i	i	i	i	i	i	nt	nt
SMILES	S1P4 agonist	S1P4 antagonist	Insulin prom inh	S1P3 antagonist	PGE2 EP2 inh	EP2 mod	S1P4 ag conf	S1P1 agonist
CS(=O)(=O)N(CC(=O)NCc1ccccn1)c1cccc(Cl)c1	nt	nt	nt	nt	i	i	nt	nt
CCCNc1ccc(C(=O)OCC)cc1[N+](=O)[O-]	34	i	i	i	i	i	i	i
O=C(NC1CC2CCCC(C1)N2C1CCCCC1)c1cccc(Cl)c1 (stereo unspecified)	nt	nt	nt	nt	i	i	nt	nt
COc1ccc(NS(=O)(=O)c2ccc(N3CCOCC3)c(NC(=O)c3ccccc3Cl)c2)cc1	i	i	i	i	i	i	nt	nt
CN(Cc1ccccc1)c1nnc(N)s1	13.4	i	i	i	i	i	i	i
CC1Cc2cc(C(O)CN3CCN(Cc4ccc5c(c4)OCO5)CC3)ccc2O1 (stereo unspecified)	nt	nt	nt	nt	i	i	nt	nt
O=C(COC(=O)c1c2c(nc3ccccc13)CCN(Cc1ccccc1)C2)Nc1c(F)cccc1F	58	i	i	i	i	i	i	i
CCOC(=O)CN1C(=O)C(C)(C)Oc2ccc(C(=O)NC(C)(C)CC)cc21	28	i	nt	i	i	i	i	i
CCC(C)[C@H](NC(=O)OC(C)(C)C)C(=O)N/N=C/c1ccc2cc(OC)ccc2n1 (stereo partly specified)	89.7	i	nt	i	i	i	i	i
COc1ccc2cc(OC)c(C(=O)N3CCOCC3)cc2c1	14	i	nt	i	i	i	i	i
CC(C)(C)NC(=O)Cn1nc(-c2cccs2)cc(N)c1=O	nt	nt	nt	nt	i	i	nt	nt
CCC(CC)C(=O)Nc1nc2ccc(S(C)(=O)=O)cc2s1	nt	nt	nt	nt	i	i	nt	nt
NC(=O)c1c(NC(=O)CCCN2C(=O)/C(=C/c3cccs3)SC2=S)sc2c1CCCC2	nt	nt	nt	nt	i	i	nt	nt
C/C(=N\NC(=O)C(C)n1nc(C)c([N+](=O)[O-])c1C)c1ccccc1O (stereo unspecified)	103	i	i	i	i	i	i	i
Cc1cc2ccc(C)c(C)c2nc1SCC(=O)c1cccs1	i	i	i	nt	i	i	nt	nt
COCCN1C(=O)c2ccc3c4c(ccc(c24)C1=O)C(=O)N(CCOC)C3=O	nt	nt	nt	nt	i	i	nt	nt
C=CCn1c(COc2cc(C)ccc2C(C)C)nnc1SCC(=O)c1c(N)n(C)c(=O)n(C)c1=O	13.2	i	i	i	i	i	i	i
O=C(O)Cn1c(SCCOc2ccccc2)nc2ccccc21	59	i	i	i	i	i	i	i
CCN(CC)c1nc2c(c(=O)[nH]c(=O)n2C)n1Cc1cccc(C)c1	nt	nt	nt	nt	i	i	nt	nt
C/C(=N\N1CCN(Cc2ccc(Cl)cc2)CC1)c1ccc(F)cc1	74.7	i	nt	i	i	i	i	i
COc1cc(C(N)=O)cc(Cl)c1OCc1ccccc1	i	i	i	i	i	i	nt	nt
CC1=Nc2ccccc2/C1=C/c1c(N)n2c(S(=O)(=O)CC(C)C)nsc2nc1=O	20	i	i	i	i	i	i	i
Cc1cc(C)nc(N/N=C/c2ccc(N3CCOCC3)cc2)n1	175	i	i	i	i	i	21	i
Cc1nccc2[nH]c(=O)c(C(=O)NC(C)CCc3ccccc3)cc12 (stereo unspecified)	24	i	nt	i	i	i	i	i
CCN(CC)C(=O)c1sc2nc(N3CCOCC3)c3c(c2c1N)CCCC3	i	i	i	nt	i	i	nt	nt
Clc1ccc(-n2cnnn2)cc1	i	i	i	i	i	i	nt	nt
